Bioassay records as filed in PubChem BioAssay.
An excerpt weighted towards active compounds, which were near 6.1% of everything screened.
D1 antagonist = Antagonist of Human D 1 Dopamine Receptor: qHTS. D(1A) dopamine receptor (Homo sapiens), P21728. HEK293 TREx D1 cells, calcium flux, dopamine EC80; hits give low values. activity change, negative = inhibition, % at 10 µM. 360,000 compounds, 3.2% hits; in the data active means activity change below about -30%; further: on the % scale 0 is the no-effect control and ±100 the full control effect
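Using tetracycline-induced force-coupled D1 Hek293 cells and a calcium dye, signals were followed for 180 s after compound, then for 180 s after EC80 dopamine, to detect inhibitors.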
D3 ag = qHTS of D3 Dopamine Receptor Agonist: qHTS | D3R DiscoveRx beta-arrestin cells, luminescence, 90 min | D(3) dopamine receptor (Homo sapiens), P35462 | 410,000 compounds, 0.58% hits | max activation, %; in the data active means max activation above about 30%; further: 0% is about no effect
Target sequence (P35462 whole entry, looked up): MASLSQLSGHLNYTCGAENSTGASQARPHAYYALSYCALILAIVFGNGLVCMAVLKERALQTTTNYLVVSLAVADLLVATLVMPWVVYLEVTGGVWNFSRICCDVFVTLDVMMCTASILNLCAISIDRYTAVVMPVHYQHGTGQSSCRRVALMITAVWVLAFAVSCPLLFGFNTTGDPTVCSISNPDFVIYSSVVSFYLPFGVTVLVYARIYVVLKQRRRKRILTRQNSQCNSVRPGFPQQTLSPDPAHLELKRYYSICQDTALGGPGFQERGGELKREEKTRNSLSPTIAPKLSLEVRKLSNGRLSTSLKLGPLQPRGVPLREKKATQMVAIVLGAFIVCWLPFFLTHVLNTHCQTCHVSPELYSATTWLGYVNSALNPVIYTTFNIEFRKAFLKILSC
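Agonist-mode cell screen: cells plated at 1500/well and incubated overnight at 37 °C, then exposed to library compounds for 90 min at 37 °C. Detection reagent was added for 30–60 min at room temperature, and luminescence was read.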
DRD3 antagonist = qHTS of D3 Dopamine Receptor Antagonist: qHTS | 360,000 compounds, 2.5% hits | D3R cells, DiscoveRx beta-arrestin luminescence, antagonist mode; hits give low values | max response, negative = inhibition, % | AID 652054, 2013; in the data active means max response below about -50%; inconclusive means no clear call, values can overlap the other calls; further: on the % scale 0 is the no-effect control and ±100 the full control effect
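Cells plated overnight at 1500 cells/well, then exposed to library compounds with dopamine controls for 90 minutes at 37 degrees C. DiscoveRx reagent added for 30–60 minutes at room temperature; luminescence read, quantitative HTS format.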
D1 potentiator = Potentiators of Human D1 Dopamine Receptor: qHTS. 360,000 compounds, 0.036% hits. AID 504651, 2011. potentiation, % at 10 µM. HEK293 TREx D1 cells, calcium flux, dopamine EC20 potentiation; in the data active means potentiation above about 30%; further: 0% is about no effect
D1 ag = Allosteric Agonists of the Human D1 Dopamine Receptor: qHTS | 360,000 compounds, 1% hits | AID 504660, 2011 | activation, % at 2 µM | HEK293 T-REx D1 cells, calcium flux, agonist mode; in the data active means activation above about 30%; further: 0% is about no effect
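Tetracycline-induced HEK293 TREx D1 cells, force-coupled to calcium signalling, were dye-loaded with a no-wash calcium kit. Compound was pin-added after a 10 s baseline. Fluorescence was read kinetically at 1 cycle/s for 180 s, with calcium rises flagged as agonism.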
* = called active by the depositor; ? = inconclusive; / = not tested or not shown; ! = not confirmed by another sample.

SMILES	D1 antagonist	D3 ag	DRD3 antagonist	D1 potentiator	D1 ag
CC(=O)c1ccc(NC(=O)CN2CCC(C(=O)c3ccc4c(c3)OCCO4)CC2)cc1	-4	-2	-6	-6	4
COc1cc2c(c(O)c1OC)-c1c(cc(OC)c(OC)c1OC)C[C@@H](C)[C@@H](C)C2	-40*	4	-4	-2	3
CCCCNCCCOc1cccc(Cl)c1	3	-34	-80*	-6	-1
O=C(CSCc1ccc(F)cc1)N1CCN(c2ccccc2F)CC1	-58*	2	/	-2	1
Cc1ccc2[nH]c3c(c2c1)CNCC3	1	-22	-58*	-9	4
COc1ccc(CNC(=O)C2CCN(c3nc4ccc(C)cc4[nH]3)CC2)cc1	-1	-1	/	7	38*
Cc1cccc(NC(=O)CSc2nc(C)c(CC(=O)c3ccc(Br)cc3)c(C)c2C#N)c1C	-1	2	-53*	2	-2
CC(C)Cn1cc(NC(=O)NCc2cccc(Cl)c2)c2ccccc2c1=O	-2	-8	/	4	-1
O=C(NCc1cccs1)C1CCC(CNS(=O)(=O)c2cccc3nsnc23)CC1 (stereo unspecified)	-2	3	?	-4	5
O=C(c1cccc(C(=O)N(c2ccccn2)C2CCCCC2)c1)N(c1ccccn1)C1CCCCC1	8	-10	-54*	-1	3
Nc1c(C(=O)c2ccccc2)sc2nsc(SCCN3CCCC3)c12	-34*	-6	-16	-4	167*
CC(=O)Nc1ccc(S(=O)(=O)N2CCC(n3c(C)nc4cccnc43)CC2)cc1	5	-13	/	1	0
Cc1ccc(NC(=O)CCN2CCN(C/C=C/c3ccccc3)CC2)cc1	-6	-7	-53*	-8	8
CC(CN(C)Cc1ccccc1)OC(=O)c1ccc2c(c1)OCCO2 (stereo unspecified)	-1	0	-77*	1	2
Cc1ccc(-c2nn(-c3ccccc3)cc2/C=N/NC(=O)c2ccc(Br)o2)cc1	-19	39*	1	-11	4
CN1CCN(C(=O)C23CCC(C)(c4nc5ccccc5nc42)C3(C)C)CC1 (stereo unspecified)	7	-8	-51*	3	2
Cc1ccc(C2=Nc3ccccc3N(CC(=O)NCc3ccc(F)cc3)C(=O)C2)cc1C	-2	-12	/	-4	3
CCN(CC)C(=O)c1ccc2nc3ccccc3nc2c1	-4	-2	-63*	0	0
Cc1ccc(S(=O)(=O)Nc2ccc(S(=O)(=O)NCC3CCCO3)cc2)cc1 (stereo unspecified)	-19	2	-14	-5	6
COc1ccc(S(=O)(=O)Nc2cccc(C(C)=O)c2)cc1Br	-2	-2	0	5	6
Cc1cccc(N2C(=O)C(O)=C(C(=O)c3cccs3)C2c2ccc(C(C)C)cc2)n1 (stereo unspecified)	1	-9	-10	3	1
O=C(N/N=C/c1cn(CCOc2ccccc2)c2ccccc12)c1ccncc1	-34*	1	12	-5	3
COc1ccc(C(NC(=O)/C=C/c2ccco2)c2ccc(OC)c(OC)c2)cc1OC	-7	-5	-56*	-4	3
Cc1ccccc1NC(=O)Nc1nnc(N2CCCCCC2)s1	6	6	/	3	-2
CCN(CC)c1ccc(NC(=O)c2cc(C)nc3c2c(C)nn3-c2ccc(C)cc2)c(C)c1	-3	-19	/	4	2
SMILES	D1 antagonist	D3 ag	DRD3 antagonist	D1 potentiator	D1 ag
Cc1ccc(CNC(=O)c2cc(NS(=O)(=O)c3ccc(C)cc3)ccn2)cc1	-32*	7	/	3	-1
Cc1cccc(-c2noc(CN(C(=O)c3ccccc3Cl)C(C)C)n2)c1	-14	10	/	-1	7
CCOc1ccc(OCCCCn2cnc3ccccc3c2=O)cc1	-42*	5	0	1	1
COc1cccc(CN(C)C(=O)c2ccc(NS(=O)(=O)c3ccc(F)cc3)cc2)c1OC	6	-16	-16	7	9
CCN1CCc2c(sc(NC(=O)Cc3ccccc3)c2C(N)=O)C1	-24	-15	?	-2	6
CCc1ccc(NC(=O)CSc2nc3n[nH]c(C)c3c(=N)n2-c2cccc(OC)c2)cc1	2	-4	10	-6	2
CC1=CC(C)(C)NC(=S)N1c1ccc(C)c(C)c1	-31*	-9	-11	3	60*
COc1cccc2c1C(=O)c1c(O)c3c(c(O)c1C2=O)C[C@](O)(C(C)=O)C[C@H]3O[C@@H]1C[C@@H](N)[C@@H](O)[C@@H](C)O1	-35*	-38	0	-4	3
COc1cccc(NC(=O)Nc2nc(SC)ns2)c1	-15	0	6	-6	20
CCOc1ccc(CN2CCN(Cc3cnc(-c4ccccc4)s3)CC2CCO)cc1 (stereo unspecified)	-10	-3	-16	-3	61*
CC(C)C(=O)N1CCN(c2ccc(NC(=O)COc3ccccc3[N+](=O)[O-])cc2)CC1	-31*	0	144	-7	12
Cc1cc2c(s1)c1cnn(Cc3cc(Cl)ccc3F)c(=O)c1n2C	-12	/	/	0	0
CCCC(=O)N1CCN(c2nc3ccc(F)cc3s2)CC1	/	1	/	1	8
Cc1ccc(N=C2NC(=O)/C(=C/c3cccn3C)S2)cc1	-11	-18	-24	-4	5
CCOC(=O)CC1C(=O)NCCN1S(=O)(=O)c1ccc(Cl)c(Cl)c1 (stereo unspecified)	-27	-2	-27	3	1
Cc1cccc(C(=O)O[C@@H]2[C@H](Cc3ccccc3)NS(=O)(=O)[C@H]3C[C@@H]4C=C[C@]23O4)c1	-22	52*	-6	1	2
Cc1ccccc1NC(=S)C1=C(O)c2sccc2N(C)S1(=O)=O	/	4	-88*	-2	1
Oc1ccccc1-c1cc(C(F)(F)C(F)F)nc(-c2ccccc2)n1	5	13	1	0	3
Cn1ccc(C(=O)Oc2ccc(C(=O)Nc3ccc(F)cc3F)cc2)n1	-44*	0	5	-3	12
Cc1cc(Cl)cc(Br)c1OCCCNCC(C)O (stereo unspecified)	-17	-1	0	-8	10
O=C(O)CC(NS(=O)(=O)c1ccc(Cl)s1)c1ccccc1 (stereo unspecified)	5	5	/	-3	1
COc1ccc(Cl)cc1Nc1ncnc2c1nc1n2CCCC1	-13	3	/	2	0
COc1ccc(-c2cn(-c3ccccc3)c3[n+]2CCS3)cc1	-53*!	-1	7	-7	2
COc1ccc(CCn2c3c(c(=O)[nH]c2=O)C(NC(=O)c2ccccc2)(C(F)(F)F)C(=O)N3)cc1OC (stereo unspecified)	4	3	/	-4	1
O=C(NCC(c1ccc(F)cc1)N1CCOCC1)c1cc(F)c(F)c(F)c1F (stereo unspecified)	-6	0	16	-9	3
